# Laboratory results published in PubChem BioAssay (NCI).
# Compounds without any hit were thinned out: in the full panel of roughly 83,000, 20% have a hit.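 Results are percent growth after 48 hours of single-concentration exposure. 100 means growth as in untreated cells, lower positive values show inhibition; negative values down to -100 show cell death.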 Values without a mark were called inactive. The source made the active and inactive calls. The calls were made as follows: active = growth percent below 10; inactive = the rest.
# Legend:
# Test in all cases: NCI-60 one-dose screen, 48 h (100 = growth as untreated, 0 = no growth, -100 = all killed)
# Conditions in all cases: 10 µM unless noted
# [1] = tested on: T-47D breast
# [2] = tested on: MDA-MB-435 melanoma
# [3] = tested on: SW-620 colon
# [4] = tested on: HCT-116 colon
# [5] = tested on: HCC-2998 colon
# [6] = tested on: KM12 colon
# [7] = tested on: MCF7 breast
# [8] = tested on: BT-549 breast
SMILES,growth [1],growth [2],growth [3],growth [4],growth [5],growth [6],growth [7],growth [8] [%]
O=S(=O)(NCCNc1cc(-c2cn(-c3ccccc3)nc2-c2ccccc2)ccn1)c1cccc2ccccc12,24.3%,46.3%,62.5%,34.8%,56.4%,41.6%,,
COC(=O)[C@H]1[C@H](OC)[C@@H](OC(=O)/C=C/c2ccncc2)CC2CN3CCc4c([nH]c5cc(OC)ccc45)[C@@H]3C[C@@H]21 (stereo not given in full),36.8%,77.9%,74%,61.1%,122%,93.6%,55.9%,
CCCCCCCCCCCCOB(OCCCCCCCCCCCC)OCCCCCCCCCCCC,,114%,117%,123%,91.6%,102%,97.5%,96.7
CC/C=C\C[C@H](O)C/C=C1/C(=O)C(Cl)=C[C@@H]1C/C=C\CCCC(=O)O,56.9%,19.3%,2.12% (active),-88.6% (active),76.4%,46.4%,26.3%,
O=Nc1c(-c2c(O)[nH]c3ccc([N+](=O)[O-])cc23)[nH]c2ccc(O)cc12,16.8%,9.35% (active),3.18% (active),2.29% (active),8.93% (active),-33% (active),2.75% (active),
CCC(=O)Oc1cc(/C=C/C(=O)O[C@H]2C[C@H]3CN4CCc5c([nH]c6cc(OC)ccc56)[C@@H]4C[C@@H]3[C@@H](C(=O)OC)[C@@H]2OC)ccc1OC,60.6%,67.1%,83%,53.3%,115%,95.3%,48.2%,
COc1ccc(NC(=O)CSc2nc3ccc(Cl)cc3c(=O)n2-c2ccccc2C(F)(F)F)c(OC)c1OC,61.9%,92.3%,,70.1%,99%,95.7%,78.9%,
O=C(CNC(=O)c1cccc2ccccc12)Nc1ccccc1Oc1ccccc1,12.1%,-5.12% (active),22.8%,-2.26% (active),21%,9.93% (active),,
Nc1cc2c(cc1N)-c1cc(N)c(N)cc1C2,110%,108%,102%,104%,105%,101%,93.5%,
COc1cc2c(cc1OCCCCn1c(-c3cc(=O)c4ccccc4o3)nc3ccccc31)N=C[C@@H]1CCCN1C2=O,79.4%,94.9%,86.6%,101%,128%,105%,72.6%,
CCc1c(C(=O)Nc2ccc3ccccc3c2)[nH]c(C)c1C(C)=O,83.6%,78.7%,99.5%,99.5%,99.1%,84.7%,,
CCC(=O)Nc1ccccc1C#C/C=C\C#Cc1ccccc1SC,57.2%,-16.5% (active),35.3%,41.6%,,43.5%,62.2%,
CCN(Cc1ccc(CN(CC)C(=O)C(Br)Br)cc1)C(=O)C(Br)Br,27.9%,22.3%,21.6%,-21% (active),18.8%,4.49% (active),,
Cc1ccc(OCCn2c(C)nn(-c3ccc(Cl)cc3)c2=O)cc1,104%,105%,106%,95.5%,111%,117%,98.8%,
CCCCCCCCCCn1cc[n+](C)c1,24.6%,7.98% (active),44.1%,17.6%,31.1%,14%,3.94% (active),
C=C1C(=O)O[C@H]2[C@H]1CC/C(Cn1cc(-c3ccc(N)cc3)nn1)=C\CC[C@@]1(C)O[C@@H]21,-40.4% (active),-7.57% (active),-44.8% (active),-56% (active),50.8%,51.5%,2.62% (active),
C=C1C(=O)O[C@H]2[C@H]1CC/C(COC(=O)NCc1cc(OC)c(OC)c(OC)c1)=C\CC[C@@]1(C)O[C@@H]21,34%,62.8%,,18.7%,101%,92%,17%,
COC1=CC(c2ccc[nH]2)=N/C1=C\c1[nH]c(C)c(C(=O)CCCCC(=O)Oc2ccc3c(c2)CCC2C3CC[C@]3(C)[C@@H](O)CC[C@@H]23)c1C (stereo not given in full),5.62% (active),51.2%,37.4%,20.9%,83.1%,29.4%,27.2%,
CC(=O)Nc1ccc(S(=O)(=O)N2C(=O)CCC2C(=O)Nc2ccc(Br)cc2)cc1 (stereo not given),1.46% (active),27.6%,,19.5%,49.4%,23.1%,9.58% (active),
CCN1C(=O)N(CC)C2C1NN=c1s/c(=C3\C(=O)N(C4CCCC4)c4ccccc43)c(=O)n12 (stereo not given),,-42.8% (active),28.5%,0.802% (active),-16.7% (active),10.9%,21.4%,

SMILES,growth [1],growth [2],growth [3],growth [4],growth [5],growth [6],growth [7],growth [8] [%]
CCN(Cc1ccccc1)c1ccc(SC#N)cc1,,98.6%,83.8%,43.7%,94.1%,41.3%,75.3%,71.5
CNC(C)=O,,105%,105%,105%,101%,106%,90.5%,76.3
Nc1c(C(=O)Nc2cccc([N+](=O)[O-])c2)sc2nc3c(cc12)C(O)CCC3 (stereo not given),,-22.9% (active),37.9%,24.1%,87.6%,33.4%,15.2%,58.1
Oc1ccc(N=Cc2ccccc2)cc1,,97.8%,99.9%,60.8%,100%,91.3%,84.8%,70.7
CCN1C(=O)N(CC)C2C1NN=c1s/c(=C\c3cccc(F)c3)c(=O)n12 (stereo not given),,-34.1% (active),28.5%,6.81% (active),19.5%,11.2%,20%,17.1
CC(=O)OCC1OC(OCC2OC(OC(C)=O)C(OC(C)=O)C(OC(C)=O)C2OC(C)=O)C(OC(C)=O)C(OC(C)=O)C1OC(C)=O (stereo not given),,104%,105%,99%,96.2%,108%,94.9%,100
COc1ccc(OC)c(/C=C2\Oc3cc(OCCN4CCCC4)ccc3C2=O)c1,,97%,81.4%,69%,98.7%,85.4%,88.1%,95.7
Cc1cc(Nc2nc(-c3ccncc3)nc3ccccc23)n[nH]1,,40.3%,78.3%,39.3%,72%,18.8%,40.2%,82.7
FC(F)(F)c1cccc(-n2nnc3cnc(Nc4ccc(N5CCCCC5)cc4)nc32)c1,,37.5%,35.7%,4.87% (active),88.3%,65.8%,71.2%,
CCN1C(=O)N(CC)C2Nn3c(s/c(=C\c4cccc(F)c4)c3=O)=NC21 (stereo not given),,5.47% (active),57.4%,45.4%,98.7%,49.1%,54.7%,80.4
COc1cccc2cc(-c3cc4ccccc4[nH]3)/c(=N/C(=S)Nc3ccccc3)oc12,,87.9%,74.1%,59.6%,82.6%,88.3%,79.5%,95.2
C#CCN1C(=O)/C(=c2\sc3n(c2=O)C2C(NN=3)N(CC)C(=O)N2CC)c2ccccc21 (stereo not given),,-63.2% (active),24.3%,4.43% (active),-1.47% (active),14.1%,23.3%,39.7
COc1cc2oc(-c3cccc(NC(=O)Nc4ccc5c(c4)OCO5)c3)cc(=O)c2c(OC)c1OC,,68.7%,57.3%,50.2%,59.2%,48.5%,65.1%,59.8
CC[C@H](C)[C@@H]1NC(=O)[C@H]([C@@H](C)O)NC(=O)C(Cc2ccccc2)NC(=O)[C@@H]2CCCN2C(=O)C(C(C)C)NC(=O)C(Cc2ccccc2)NC(=O)CNC(=O)[C@@H]2CCCN2C1=O (stereo not given in full),,74%,68.3%,18.8%,88.2%,59.2%,67.4%,
O=C(CC(O)c1ccncc1)c1ccccc1 (stereo not given),,105%,109%,15.5%,19.2%,38.2%,-24.2% (active),
CCN1C(=O)N(CC)C2C1NN=c1s/c(=C\c3ccccn3)c(=O)n12 (stereo not given),,-62.1% (active),23.7%,23.6%,65.8%,26%,22.5%,80
CCN1C(=O)/C(=c2\sc3n(c2=O)C2C(NN=3)N(CC)C(=S)N2CC)c2ccccc21 (stereo not given),,88.4%,102%,103%,104%,102%,82.8%,98.8
COc1cccc(NC(=O)Cn2cc3c(=O)oc4ccccc4c3n2)c1,,88.1%,,99.5%,110%,100%,88.1%,94.5
Cc1oc2nc[nH]c(=O)c2c1C(=O)/C=C/c1ccc(Cl)cc1,,6.74% (active),8.49% (active),13.7%,83.1%,13.6%,15.4%,20.2
C#CCN1C(=O)/C(=c2\sc3n(c2=O)NC2C(N=3)N(CC)C(=O)N2CC)c2ccccc21 (stereo not given),,-26.6% (active),41%,27%,100%,46.8%,42.2%,83.4

SMILES,growth [1],growth [2],growth [3],growth [4],growth [5],growth [6],growth [7],growth [8] [%]
NC(=S)NN=C1CCCCC1,,88.8%,69.1%,8.08% (active),105%,107%,15.9%,85.6
Nc1c(C(=O)Nc2cccc(Cl)c2Cl)sc2nc3c(cc12)C(=O)CCC3,,20.6%,64%,93%,77.8%,67.5%,86.7%,95.3
CCCCCCCC/C=C\CCCCCCCCOc1ccccc1CCOP(=O)(O)OCC[N+](C)(C)C,,92.7%,67.8%,27.2%,74.3%,21.8%,74.2%,
CCN1C(=O)N(CC)C2Nn3c(s/c(=C4\C(=O)N(C5CCCC5)c5ccccc54)c3=O)=NC21 (stereo not given),,-15.9% (active),53.9%,19.8%,91.8%,23.8%,45.7%,79.3
CCCCCC/C=C\CCCCCCCCOc1ccc(CCOP(=O)(O)OCC[N+](C)(C)C)cc1,,100%,,50.2%,89.2%,59.3%,79.2%,91.2
COc1ccc(/C=c2\sc3n(c2=O)C2C(NN=3)N(C)C(=O)N2C)cc1 (stereo not given),,-60.6% (active),23.5%,22.5%,54.9%,22.8%,22.7%,75.3
COc1cc(CCn2nnc3c(NCCCCO)ncnc32)cc(OC)c1,,97.9%,97.9%,97.7%,102%,103%,99.6%,
COc1ccc(/C=C2\Oc3cc(OCCN4CCCC4)ccc3C2=O)c(OC)c1,,94.3%,79.2%,41.3%,98.2%,74.3%,85.1%,94.2
COc1cccc(-n2cc(-c3nc(Cl)c4ccccc4n3)nn2)c1,,97.3%,,89.5%,105%,106%,92.6%,96.1
Cc1oc2nc[nH]c(=O)c2c1C(=O)/C=C/c1ccc(Cl)cc1Cl,,57.2%,31.2%,36.3%,102%,52.1%,39%,73.8
COc1ccc(NC(=O)/N=c2\oc3c(OC)cccc3cc2-c2cc3ccccc3[nH]2)cc1,,82.6%,,28.1%,95.5%,63.1%,70.1%,81.9
COc1cccc2cc(-c3cc4ccccc4[nH]3)c(=NC(=O)c3ccc(Cl)cc3)oc12,,33.1%,7.3% (active),26.9%,75.7%,33.9%,73.5%,62.7
O=C(Nc1ccccc1)OCC1OCOC(COC(=O)Nc2ccccc2)C1OC(=O)Nc1ccccc1 (stereo not given),,11.2%,8.17% (active),-51.6% (active),36.9%,51.2%,16.5%,93.5
COc1cc(CCn2nnc3c(Nc4ccc(N5CCOCC5)cc4)ncnc32)cc(OC)c1,,68.2%,90.8%,101%,99.7%,81.6%,102%,
CCCCCCCCCN1C(=O)/C(=c2\sc3n(c2=O)C2C(NN=3)N(CC)C(=O)N2CC)c2ccccc21 (stereo not given),,-9.54% (active),30.5%,5.86% (active),102%,9.43% (active),27.9%,82.2
COc1ccc(NC(=S)/N=c2\oc3c(OC)cccc3cc2-c2cc3ccccc3[nH]2)cc1,,77.2%,84.3%,64.7%,101%,73.2%,81%,90.4
CCCCCCCCCCCCCCCCCCOc1cccc(CCOP(=O)(O)OCC[N+](C)(C)C)c1,,93.6%,94.3%,70%,82.5%,50.1%,,92.5
c1ccc(CCn2nnc3c(Nc4ccc(N5CCOCC5)cc4)ncnc32)cc1,,23.8%,62.8%,54%,105%,53.2%,89.1%,
